# From the supplement of paper PMC10849652
# Of roughly 7,900 targets only a part is listed; those with a hit were picked by preference. About 0.6% of all pairs of compound and target were hits. A number with no mark means an inactive call.
# Columns and labels:
# Assay in all cases: log2 fold change, soluble protein after heating vs DMSO (PISA); higher = thermal stabilisation; K562 cells, 10 uM, 30 min; active = over 0.2 and 3.5 SD of the protein, either way, in both replicates (recomputed)
# [1] = compound: COC1=CC=C(C=C1)CN2C=CC3=C2C=C(C=C3)C(=O)NO
# Outline: (§1)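 K562 cells at 2×10^6 cells/mL were treated for 30 min with 10 μM compound, and aliquots were heated for 3 min over 48°C-58°C before pooling. Extraction used PBS with 0.5% NP-40 at 4°C, and soluble protein was the supernatant after 21,000xg for 90 min, measured by TMTpro 16plex LC-MS/MS with channel sums equalised. Thermal stability values, relative to control samples and from duplicates, are log2 fold changes.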
# filanesib = compound: CON(C)C(=O)N1N=C(c2cc(F)ccc2F)S[C@@]1(CCCN)c1ccccc1 [filanesib]
# Outline: as §1
# zotarolimus = compound: CO[C@H]1C[C@@H]2CC[C@@H](C)[C@@](O)(O2)C(=O)C(=O)N2CCCC[C@H]2C(=O)O[C@H]([C@H](C)C[C@@H]2CC[C@H](n3cnnn3)[C@H](OC)C2)CC(=O)[C@H](C)/C=C(\C)[C@@H](O)[C@@H](OC)C(=O)[C@H](C)C[C@H](C)/C=C/C=C/C=C/1C [zotarolimus]
# Outline: as §1
# idasanutlin = compound: COc1cc(C(=O)O)ccc1NC(=O)[C@@H]1N[C@@H](CC(C)(C)C)[C@](C#N)(c2ccc(Cl)cc2F)[C@H]1c1cccc(Cl)c1F [idasanutlin]
# Outline: as §1
# alisertib = compound: COc1cc(Nc2ncc3c(n2)-c2ccc(Cl)cc2C(c2c(F)cccc2OC)=NC3)ccc1C(=O)O [alisertib]
# Outline: as §1
# [2] = compound: COc1cc2nc(-c3cc(F)ccc3O)nc(N[C@@H]3CNC[C@H]3C(C)(C)O)c2cc1OC
# Outline: as §1
# gefitinib = compound: COc1cc2ncnc(Nc3ccc(F)c(Cl)c3)c2cc1OCCCN1CCOCC1 [gefitinib]
# Outline: as §1
# [3] = compound: COc1cccc2cc(-c3nc([C@H]4CC[C@H](C(=O)O)CC4)n4ncnc(N)c34)[nH]c12
# Outline: as §1
# lapatinib = compound: CS(=O)(=O)CCNCc1ccc(-c2ccc3ncnc(Nc4ccc(OCc5cccc(F)c5)c(Cl)c4)c3c2)o1 [lapatinib]
# Outline: as §1
# pictilisib = compound: CS(=O)(=O)N1CCN(Cc2cc3nc(-c4cccc5[nH]ncc45)nc(N4CCOCC4)c3s2)CC1 [pictilisib]
# Outline: as §1
# Sequence of UniProt Q9UHC9 (Q9UHC9 whole entry, looked up): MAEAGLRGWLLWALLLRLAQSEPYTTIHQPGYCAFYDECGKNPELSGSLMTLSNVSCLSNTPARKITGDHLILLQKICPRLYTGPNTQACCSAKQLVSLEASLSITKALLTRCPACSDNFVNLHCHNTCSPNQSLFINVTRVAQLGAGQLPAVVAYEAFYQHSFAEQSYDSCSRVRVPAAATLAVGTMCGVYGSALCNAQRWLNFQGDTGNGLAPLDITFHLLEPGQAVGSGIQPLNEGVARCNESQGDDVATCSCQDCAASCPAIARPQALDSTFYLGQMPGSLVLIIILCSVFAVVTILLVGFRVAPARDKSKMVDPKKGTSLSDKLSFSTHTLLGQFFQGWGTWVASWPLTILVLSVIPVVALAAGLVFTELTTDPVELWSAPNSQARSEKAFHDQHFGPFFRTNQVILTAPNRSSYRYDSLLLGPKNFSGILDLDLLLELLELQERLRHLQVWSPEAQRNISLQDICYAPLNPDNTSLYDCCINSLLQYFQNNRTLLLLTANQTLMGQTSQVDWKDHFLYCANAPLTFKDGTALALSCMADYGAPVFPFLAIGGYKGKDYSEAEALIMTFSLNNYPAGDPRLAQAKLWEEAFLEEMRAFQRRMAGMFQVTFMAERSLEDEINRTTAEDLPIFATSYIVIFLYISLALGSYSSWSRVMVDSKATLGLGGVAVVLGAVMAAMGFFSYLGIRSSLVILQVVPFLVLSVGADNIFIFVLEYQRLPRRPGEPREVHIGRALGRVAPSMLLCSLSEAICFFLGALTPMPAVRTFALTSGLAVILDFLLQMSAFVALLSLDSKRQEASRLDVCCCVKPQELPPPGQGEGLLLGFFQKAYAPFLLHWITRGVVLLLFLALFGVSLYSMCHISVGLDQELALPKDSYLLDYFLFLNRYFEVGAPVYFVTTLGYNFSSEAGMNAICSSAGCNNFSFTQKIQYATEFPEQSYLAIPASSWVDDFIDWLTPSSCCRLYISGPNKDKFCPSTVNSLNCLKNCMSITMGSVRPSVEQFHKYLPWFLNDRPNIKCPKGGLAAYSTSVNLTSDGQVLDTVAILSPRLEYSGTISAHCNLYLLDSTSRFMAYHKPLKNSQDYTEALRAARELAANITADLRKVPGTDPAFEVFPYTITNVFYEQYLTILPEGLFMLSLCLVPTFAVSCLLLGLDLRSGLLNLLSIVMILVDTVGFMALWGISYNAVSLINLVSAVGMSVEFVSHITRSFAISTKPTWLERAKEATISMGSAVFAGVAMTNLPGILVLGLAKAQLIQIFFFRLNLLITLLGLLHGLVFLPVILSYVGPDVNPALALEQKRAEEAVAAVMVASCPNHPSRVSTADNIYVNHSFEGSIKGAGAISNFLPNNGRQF
# Sequence of UniProt Q16795 (Q16795 whole entry, looked up): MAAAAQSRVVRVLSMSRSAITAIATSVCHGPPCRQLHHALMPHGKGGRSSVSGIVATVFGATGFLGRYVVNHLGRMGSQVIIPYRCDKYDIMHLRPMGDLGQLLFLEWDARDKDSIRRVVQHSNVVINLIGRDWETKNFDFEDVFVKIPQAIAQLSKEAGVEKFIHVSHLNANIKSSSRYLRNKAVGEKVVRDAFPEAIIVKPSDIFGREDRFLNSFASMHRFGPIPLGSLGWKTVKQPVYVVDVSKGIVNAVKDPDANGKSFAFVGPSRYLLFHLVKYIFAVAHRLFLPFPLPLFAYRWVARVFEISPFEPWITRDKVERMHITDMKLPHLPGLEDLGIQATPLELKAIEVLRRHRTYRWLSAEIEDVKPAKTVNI
# Sequence of UniProt Q8WUY8 (Q8WUY8 whole entry, looked up): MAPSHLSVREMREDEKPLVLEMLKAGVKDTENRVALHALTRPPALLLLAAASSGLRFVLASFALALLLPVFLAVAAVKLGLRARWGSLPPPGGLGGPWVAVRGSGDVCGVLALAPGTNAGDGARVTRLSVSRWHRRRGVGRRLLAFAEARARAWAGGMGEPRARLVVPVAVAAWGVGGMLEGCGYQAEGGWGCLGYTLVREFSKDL
# Sequence of UniProt Q9BUB5 (Q9BUB5 whole entry, looked up): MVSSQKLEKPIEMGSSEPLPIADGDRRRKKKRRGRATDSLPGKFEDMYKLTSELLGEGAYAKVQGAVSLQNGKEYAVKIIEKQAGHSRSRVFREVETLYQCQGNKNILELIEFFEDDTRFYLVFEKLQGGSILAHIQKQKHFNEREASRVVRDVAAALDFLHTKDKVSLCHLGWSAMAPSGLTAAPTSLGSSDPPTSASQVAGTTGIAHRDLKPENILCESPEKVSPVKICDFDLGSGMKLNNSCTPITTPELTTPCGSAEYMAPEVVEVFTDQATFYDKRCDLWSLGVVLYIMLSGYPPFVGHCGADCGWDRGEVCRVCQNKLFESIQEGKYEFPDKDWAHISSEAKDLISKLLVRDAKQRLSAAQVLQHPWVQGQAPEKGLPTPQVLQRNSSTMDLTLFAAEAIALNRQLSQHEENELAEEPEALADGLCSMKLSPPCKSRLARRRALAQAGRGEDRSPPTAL
# Sequence of UniProt Q8N543 (Q8N543 whole entry, looked up): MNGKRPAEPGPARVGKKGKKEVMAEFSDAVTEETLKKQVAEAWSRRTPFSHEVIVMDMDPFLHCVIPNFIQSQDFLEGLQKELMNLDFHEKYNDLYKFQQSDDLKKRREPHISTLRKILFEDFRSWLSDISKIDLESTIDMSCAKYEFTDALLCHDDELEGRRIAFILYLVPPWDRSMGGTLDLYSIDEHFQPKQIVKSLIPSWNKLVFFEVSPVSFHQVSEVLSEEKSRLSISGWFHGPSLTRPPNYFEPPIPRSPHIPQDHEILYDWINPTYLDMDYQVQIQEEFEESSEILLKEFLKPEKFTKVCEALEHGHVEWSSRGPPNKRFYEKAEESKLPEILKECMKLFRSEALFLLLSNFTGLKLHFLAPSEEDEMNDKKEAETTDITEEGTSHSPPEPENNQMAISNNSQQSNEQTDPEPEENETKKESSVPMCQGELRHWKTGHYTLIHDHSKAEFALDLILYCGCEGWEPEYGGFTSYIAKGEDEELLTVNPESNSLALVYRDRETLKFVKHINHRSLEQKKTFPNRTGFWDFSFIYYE
# Sequence of UniProt Q7Z3U7 (Q7Z3U7 whole entry, looked up): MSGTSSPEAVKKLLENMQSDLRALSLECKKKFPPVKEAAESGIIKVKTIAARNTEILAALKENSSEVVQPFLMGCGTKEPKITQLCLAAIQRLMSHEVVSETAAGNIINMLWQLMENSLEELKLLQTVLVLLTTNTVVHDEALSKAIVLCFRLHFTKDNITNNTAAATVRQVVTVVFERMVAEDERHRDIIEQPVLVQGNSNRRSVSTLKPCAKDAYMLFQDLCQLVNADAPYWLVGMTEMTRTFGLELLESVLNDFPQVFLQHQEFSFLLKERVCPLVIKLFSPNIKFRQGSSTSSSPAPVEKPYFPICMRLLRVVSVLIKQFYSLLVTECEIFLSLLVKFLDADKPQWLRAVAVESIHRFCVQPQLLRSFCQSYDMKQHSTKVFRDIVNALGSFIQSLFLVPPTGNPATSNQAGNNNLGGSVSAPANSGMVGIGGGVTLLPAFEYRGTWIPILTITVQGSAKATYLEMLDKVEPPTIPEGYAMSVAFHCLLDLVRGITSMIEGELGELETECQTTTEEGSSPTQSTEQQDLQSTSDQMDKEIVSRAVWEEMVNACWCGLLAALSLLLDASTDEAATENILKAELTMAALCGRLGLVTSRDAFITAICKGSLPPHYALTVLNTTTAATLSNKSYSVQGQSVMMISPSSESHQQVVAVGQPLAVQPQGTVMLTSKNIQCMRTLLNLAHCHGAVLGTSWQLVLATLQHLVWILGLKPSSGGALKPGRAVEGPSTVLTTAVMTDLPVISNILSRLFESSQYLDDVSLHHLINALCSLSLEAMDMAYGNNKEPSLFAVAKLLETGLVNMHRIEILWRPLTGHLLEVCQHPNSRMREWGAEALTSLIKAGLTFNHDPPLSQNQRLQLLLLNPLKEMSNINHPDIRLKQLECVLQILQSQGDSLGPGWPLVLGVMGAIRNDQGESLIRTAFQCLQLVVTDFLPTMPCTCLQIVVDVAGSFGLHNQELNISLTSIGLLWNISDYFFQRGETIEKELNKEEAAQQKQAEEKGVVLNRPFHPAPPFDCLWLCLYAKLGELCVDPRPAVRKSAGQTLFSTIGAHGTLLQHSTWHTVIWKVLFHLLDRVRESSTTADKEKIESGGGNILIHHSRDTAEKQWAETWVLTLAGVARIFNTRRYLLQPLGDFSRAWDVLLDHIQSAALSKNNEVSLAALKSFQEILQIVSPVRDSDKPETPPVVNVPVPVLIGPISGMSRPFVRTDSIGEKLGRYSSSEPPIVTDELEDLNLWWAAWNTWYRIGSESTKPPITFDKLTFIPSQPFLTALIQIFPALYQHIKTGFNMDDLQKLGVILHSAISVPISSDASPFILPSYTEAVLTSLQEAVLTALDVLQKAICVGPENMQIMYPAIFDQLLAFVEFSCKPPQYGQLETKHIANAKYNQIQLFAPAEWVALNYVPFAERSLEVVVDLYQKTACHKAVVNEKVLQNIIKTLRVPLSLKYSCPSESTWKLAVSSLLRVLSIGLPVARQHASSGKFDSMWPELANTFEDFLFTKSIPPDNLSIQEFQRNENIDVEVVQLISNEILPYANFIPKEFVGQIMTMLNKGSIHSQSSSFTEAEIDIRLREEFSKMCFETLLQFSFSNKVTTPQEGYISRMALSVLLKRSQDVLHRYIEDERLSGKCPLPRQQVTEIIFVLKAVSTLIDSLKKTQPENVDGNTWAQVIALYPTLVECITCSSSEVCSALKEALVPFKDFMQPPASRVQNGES
# Sequence of UniProt Q9UMY1 (Q9UMY1 whole entry, looked up): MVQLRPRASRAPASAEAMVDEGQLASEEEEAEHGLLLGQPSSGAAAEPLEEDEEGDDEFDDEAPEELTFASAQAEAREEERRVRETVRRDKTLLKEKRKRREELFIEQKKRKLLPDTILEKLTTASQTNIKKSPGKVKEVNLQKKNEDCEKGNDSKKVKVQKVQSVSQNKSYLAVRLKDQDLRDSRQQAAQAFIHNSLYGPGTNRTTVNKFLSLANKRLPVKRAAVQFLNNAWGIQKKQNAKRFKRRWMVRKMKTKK
# Sequence of UniProt O75438 (O75438 whole entry, looked up): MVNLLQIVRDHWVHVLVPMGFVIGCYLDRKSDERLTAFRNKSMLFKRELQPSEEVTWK
Target,log2 fold change [1],log2 fold change (filanesib),log2 fold change (zotarolimus),log2 fold change (idasanutlin),log2 fold change (alisertib),log2 fold change [2],log2 fold change (gefitinib),log2 fold change [3],log2 fold change (lapatinib),log2 fold change (pictilisib)
NHLRC2 (UniProt Q8NBF2),-0.084,-0.062,-0.001,-0.061,0.1,0.061,-0.011,0.123,-0.057,0.062
OXA1L (UniProt Q15070),-0.023,-0.123,0.009,-0.029,0.003,-0.186,-0.004,0.053,0.013,0.058
NSMCE4A (UniProt Q9NXX6),0.033,0.049,0.019,0.017,-0.087,-0.018,0.181,-0.437 (active),0.034,-0.011
NUMB (UniProt P49757),-0.051,0.074,0.015,0,-0.064,0.04,0.027,-0.017,0.012,0.076
NOP2 isoform 4 (UniProt P46087),-0.053,0.651,0.118,0.419,-0.065,0.375,-0.065,-0.118,0.456,-0.039
NDUFS7 (UniProt O75251),-0.009,-0.108,-0.036,-0.112,0.039,-0.106,-0.029,0.057,0.015,0.047
NCAPH (UniProt Q15003),-0.03,0.018,0.024,-0.046,0.016,0.092,0,-0.065,-0.021,0.062
MSH3 (UniProt P20585),-0.074,0.005,0.036,-0.004,0.008,0.093,0.005,0,0.042,-0.006
MT-ND1 (UniProt P03886),-0.051,0.053,0.131,-0.141,-0.015,-0.152,0.1,0.051,-0.113,–
MPP1 (UniProt Q00013),0.024,-0.041,-0.027,0.069,0.032,0.016,0.114,-0.074,0.032,0.096
NDUFS4 (UniProt O43181),-0.018,-0.019,-0.022,0.035,-0.074,-0.077,-0.008,0.036,0.029,-0.122
ORC5 (UniProt O43913),0.016,0.104,0.028,-0.013,0.125,0.07,0.088,0.018,0.062,0.012
MRPS18B (UniProt Q9Y676),0.011,0.065,0.035,-0.205,0.069,0.024,0.078,0.018,-0.005,-0.106
NOL7 (UniProt Q9UMY1),-0.089,0.524,-0.024,0.157,-0.119,-0.086,-0.006,-0.142,0.169,-0.095
MRPS21 (UniProt P82921),0.007,0.032,0.026,-0.293,0.043,-0.053,0.019,0.021,0.261,–
MRPS12 (UniProt O15235),0.018,0.074,0.039,-0.162,-0.03,-0.088,-0.078,-0.062,0.082,-0.177
NOP53 (UniProt Q9NZM5),-0.111,0.533,-0.008,0.365,-0.1,0.037,-0.127,-0.207,0.163,-0.335
NDUFA9 (UniProt Q16795),-0.002,-0.116,0.008,-0.229 (active),-0.04,-0.008,-0.055,0.014,-0.052,-0.024
MKNK1 (UniProt Q9BUB5),0.021,-0.108,-0.022,-0.075,0.008,-0.021,0.525 (active),-0.073,0.015,-0.058
MRPL47 (UniProt Q9HD33),-0.068,0.183,0.072,-0.042,-0.087,-0.033,-0.134,-0.186,0.072,0.745 (active)
OGFOD1 (UniProt Q8N543),-0.294 (active),-0.05,-0.02,-0.038,-0.021,0.001,0.015,0.041,-0.034,0.065
NAT14 (UniProt Q8WUY8),0.151,-0.001,0.107,-0.041,-0.013,-0.086,-0.016,0.12,0.081,–
MON2 isoform 5 (UniProt Q7Z3U7),-0.003,-0.017,0.101,-0.147,0.046,0.091,0.039,-0.004,0.036,0.048
MRPL50 (UniProt Q8N5N7),-0.03,0.078,0.202,-0.122,-0.078,-0.719 (active),0.004,-0.022,0.42,-0.067
NT5DC1 (UniProt Q5TFE4),0.016,-0.067,0.019,-0.122,-0.015,0.04,0.018,0.02,0.074,0.097
NDUFB1 (UniProt O75438),0.031,-0.029,-0.055,0.029,-0.062,-0.08,0.083,0.076,-0.028,-0.196
NEMP1 (UniProt O14524),-0.041,-0.247,-0.021,0.034,-0.084,-0.487 (active),-0.021,0.006,0.001,-0.02
NANS (UniProt Q9NR45),-0.11,-0.115,0.017,-0.045,-0.008,-0.017,-0.057,-0.017,-0.005,-0.018
NQO1 (UniProt P15559),0.062,-0.053,0.069,-0.085,-0.094,0.011,-0.006,0.001,-0.017,-0.006
NPC1L1 (UniProt Q9UHC9),-0.177,-0.099,-0.09,-0.041,-0.144,0.079,0.557,0.106,-0.105,–
